Results: PubChem BioAssay
Activity calls are given as the source filed them.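 How the source made its calls: active means GFP response above 150% of the DMSO level; inconclusive means fewer than 70 events counted for a yeast strain; inactive means the rest.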

test: TOR pathway CIT2 reporter hit retest – S. cerevisiae, GFP fusion, cherry picks, mother/daughter gates, confirmation (AID 2274); conditions: S. cerevisiae CIT2-GFP strain, flow cytometry, 3 h; at 10 µM; stronger effect = higher value

GFP response, % of DMSO, inactive:
N=c1n(CCN2CCCCC2)c2ccccc2n1CC(=O)c1ccc(Cl)c(Cl)c1 96.5%, COc1cc(NC(=O)c2ccccc2F)ccc1NC(=O)c1cc2ccccc2o1 100%, CCCC(=O)Nc1ccc(NC(=O)c2cc3ccccc3o2)c(OC)c1 97.3%, Cc1ccc(NC(=O)CCCSc2nc3ccccc3[nH]2)cc1 113%, COc1ccc2c(c1)C=Cc1ccccc1O2 104%, Cc1ccc(-n2nc(C)c3c(C)c(CCC(=O)O)c(C)nc32)cc1 102%, Oc1ccc(/C=N/Nc2nc(-c3cccnc3)nc3ccccc23)c(O)c1 106%, CCCOc1ccc(N2C(=O)CC(SCCN)C2=O)cc1 (configuration not stated) 98.3%, CCN(CC)C(=O)c1ccc(-c2cccs2)s1 98.3%, O=C(COc1ccccc1[N+](=O)[O-])Nc1ccc(NC(=O)c2cc3ccccc3o2)cc1 92.2%, COCCNC(=O)c1ccccc1-c1nc(-c2ccccc2Cl)no1 105%, COc1ccc(N2C(=O)CC(Sc3ncn[nH]3)C2=O)c(OC)c1 (configuration not stated) 109%, COc1ccc(N=Nc2ccc(O)c3ncccc23)cc1 109%, COc1cc(NC(=O)c2ccccc2)ccc1NC(=O)c1cc2ccccc2o1 100%, CS(=O)(=O)N1N=C(c2ccco2)CC1c1ccc(Br)cc1 (configuration not stated) 103%, CCN(C(=O)c1ccccc1Cl)c1ccccc1 100%, Cc1ccc(NC(=S)N/N=C/c2c(C)[nH]c3ccccc23)cc1 104%
